Test results published in PubChem BioAssay (NCATS).
Results filed as inconclusive are left out. The source made the active and inactive calls. Unless noted, the call rests on the fitted dose curve; in most records, active means well fitted curve in the direction sought with a large enough effect; inconclusive means small, poorly fitted or top-dose-only effect, or another doubt; inactive means no such curve, though single readings can be large; an effect the other way counts as inactive or inconclusive.

Assays:
[1] = Cell Viability - BJ (AID 421; calls by dose curve;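 further: potency means the concentration at half of the fitted maximal effect; cells exposed to compound for 40 hours at 37 °C before readout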); settings: BJ fibroblast viability, qHTS
Summary of the method: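 Cytotoxicity as drop in intracellular ATP (CellTiter-Glo, 20 min RT) after 40 hr compound exposure of BJ fibroblasts at 37 °C. Titrations scaled between DMSO and 100 uM tamoxifen, Hill-fitted for AC50.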

[2] = Cell Viability - Hek293 (AID 427;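 active means compounds whose dose-response curve shows a full or clear partial loss of cell viability, called from curve shape rather than a numeric limit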;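 further: potency means the concentration at half of the fitted maximal effect; cells exposed to compound for 40 hours at 37 °C before reading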); settings: qHTS
Summary of the method: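 Luminescent ATP content (CellTiter-Glo, 20 min at room temperature) was measured after a 40 hr, 37 °C compound exposure of HEK293 cells. AC50 values came from Hill-equation fits of qHTS concentration-response data normalized to DMSO and 100 uM tamoxifen.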

[3] = Cell Viability - HepG2 (AID 433; calls by dose curve;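 further: potency means the concentration at half of the fitted maximal effect; potency for ATP loss meaning cytotoxicity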); settings: qHTS
Summary of the method: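 HepG2 cells, 1500 per well, treated 40 hr at 37 °C in complete medium; viability from intracellular ATP by CellTiter-Glo luminescence. Normalized to DMSO and 100 uM tamoxifen; AC50 from Hill fit of qHTS concentration-response.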

[4] = Cell Viability - MRC5 (AID 434; calls by dose curve;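 further: potency means the concentration at half of the fitted maximal effect; potency reflects cytotoxicity seen as loss of intracellular ATP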); settings: MRC5 lung fibroblast viability, qHTS
Summary of the method: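 AC50 values come from Hill-equation fits of intracellular ATP loss, measured by CellTiter-Glo luminescence. Normal lung fibroblasts (MRC5) had 40 hr compound treatment at 37 C, normalized between DMSO and 100 uM tamoxifen.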

[5] = Cell Viability - SK-N-SH (AID 435; calls by dose curve;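 further: potency means the concentration at half of the fitted maximal effect; compound exposure lasted 40 h at 37 °C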); settings: SK-N-SH neuroblastoma cell viability qHTS
Summary of the method: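 SK-N-SH neuroblastoma cells (1500/well) treated 40 h at 37 °C in complete medium; viability read as cellular ATP by CellTiter-Glo luminescence. Normalized to DMSO and 100 uM tamoxifen; AC50 from Hill fits of qHTS concentration-response.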

[6] = Cell Viability - NIH 3T3 (AID 541); settings: NIH 3T3 cell viability, qHTS; activity change, negative = cytotoxicity: at 92.2 µM (top of the series);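 further: plate controls were DMSO alone for no effect and tamoxifen positive control for full effect; nearly all actives have a fitted effect of over 25% in size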
Summary of the method: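 Cells seeded at 1000/well, rested 5 hr at 37 °C, then dosed and incubated 40 hr at 37 °C. CellTiter-Glo added, 20 min room temperature, luminescence read. AC50 by Hill fit.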

[7] = Cell Viability - HUV-EC-C (AID 542); further: on the % scale 0 is the no-effect control and ±100 the full control effect; nearly all actives have a fitted effect of over 35% in size
Summary of the method: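 Cells were seeded at 1000 per well and incubated 5 hr at 37 °C before compound addition. After 40 hr at 37 °C, CellTiter-Glo reagent was added for 20 min and luminescence read. AC50 values came from Hill-equation modelling.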

[8] = Cell Viability - H-4-II-E (AID 543); further: on the % scale 0 is the no-effect control and ±100 the full control effect; nearly all actives have a fitted effect of over 35% in size
Summary of the method: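 Cells seeded at 1500 per well and rested 5 hr; compounds added; 40 hr incubation at 37 °C; CellTiter-Glo added, 20 min at room temperature; luminescence read. Hill-equation fits gave AC50.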

[9] = Cell Viability - SH-SY5Y (AID 544); further: nearly all actives have a fitted effect of over 55% in size
Summary of the method: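 Cells were plated at 1500 per well and allowed 5 hr at 37 °C. Compounds were added across a concentration range and incubated 40 hr at 37 °C. CellTiter-Glo was added for 20 min at room temperature before luminescence reading.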

[10] = Cell Viability - Renal Proximal Tubule (AID 545); settings: renal proximal tubule cells viability, primary cells of rat origin; at 91.7 µM (top of the series); further: nearly all actives have a fitted effect of over 40% in size
Summary of the method: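 Rat renal proximal tubule primary cells, 1000/well, exposed to compounds for 40 hr at 37 °C in complete medium; cellular ATP read by CellTiter-Glo luminescence. AC50 from concentration-response fitted with standard Hill equation.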

[11] = Cell Viability - Mesenchymal (AID 546); settings: mesenchymal cells viability, qHTS; activity change, negative = cytotoxicity: at 91.7 µM (top of the series);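 further: cells exposed to compound for 40 hours before reading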
Summary of the method: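 CellTiter-Glo luminescence (intracellular ATP, 20 min room temperature) after 40 hr compound exposure at 37 °C of 1000 glomerulus-derived human kidney mesenchymal cells/well; AC50 values obtained by fitting qHTS concentration-response data to the Hill equation.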

[12] = Cellular Toxicity (caspase-3) HepG2 (AID 654);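 further: cells exposed to compound for 16 hours before reading; 0% = DMSO alone and 100% = caspase signal from 100 µM tamoxifen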
Summary of the method: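 Caspase 3/7 activation in HepG2 is measured as rising luminescence after a 16 hr treatment at 37 °C. Values are scaled between DMSO basal and 100 uM tamoxifen, and AC50 is fitted with the Hill equation.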

[13] = Cellular Toxicity (caspase-3) Jurkat (AID 655); settings: Jurkat caspase-3 activation, luminescence, DMSO = 0%, tamoxifen = 100%; at 92.2 µM (top of the series);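 further: cells exposed to compound for 16 h at 37 °C before reading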
Summary of the method: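 Jurkat cells (5000/well) in complete medium exposed 16 h at 37 C; caspase-3/7 activity read by Caspase-Glo luminescence after 20 min at room temperature. Normalized to DMSO and 100 uM tamoxifen; AC50 from Hill fits.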

[14] = Cellular Toxicity (caspase-3) BJ (AID 658);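 further: 0% = DMSO basal and 100% = 10 µM staurosporine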
Summary of the method: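 Caspase-Glo 3/7 luminescence, read 1 hr after reagent at room temperature, in normal BJ fibroblasts exposed 16 hours at 37 °C. AC50 values from Hill-equation concentration-response, scaled between DMSO basal and 10 uM staurosporine as 100%.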

[15] = Cellular Toxicity (caspase-3) MRC-5 (AID 659);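 further: 0% = DMSO basal and 100% = 10 µM staurosporine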
Summary of the method: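 Luminescent Caspase-Glo 3/7 read-out (1 h, room temperature) after a 16 h, 37 °C compound exposure of MRC-5 lung fibroblasts at 1500 cells/well. Concentration-response AC50 from Hill equation; 0% DMSO, 100% 10 uM staurosporine.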

[16] = Cellular Toxicity (caspase-3) Mesangial (AID 660);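 further: cells exposed to compound for 16 h before the caspase read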
Summary of the method: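 Seed cells derived from normal human renal glomeruli, incubate 5 h, add compounds across concentrations and incubate 16 h at 37 °C. Caspase 3/7 activation is then quantified by luciferase light, with AC50 derived by Hill modeling.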

[17] = Cellular Toxicity (caspase-3) SK-N-SH (AID 661);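 further: 0% = DMSO basal and 100% = 10 µM staurosporine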
Summary of the method: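 Cells were seeded and incubated 5 hr at 37 °C, dosed with compound over a concentration range for 16 hr, then given Caspase-Glo 3/7 reagent for 1 hr at room temperature before luminescence reading.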

[18] = Cellular Toxicity (caspase-3) H-4-II-E (AID 663); settings: Potency: caspase-3 activation;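 further: cells exposed to compound for 16 hr before readout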
Summary of the method: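 Caspase 3/7 activation measured by luminescent aminoluciferin substrate cleavage after 16 hr compound treatment of H-4-II-E cells in complete medium. Increase normalized between DMSO (basal) and 100 uM tamoxifen (100%); Hill-equation AC50 from concentration-response.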

[19] = Cellular Toxicity (caspase-3) Hek293 (AID 664);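 further: cells exposed to compound for 16 h at 37 °C before readout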
Summary of the method: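 qHTS, HEK293 (human embryonic kidney), 16 h cpd exposure in complete medium. Caspase-3/7 activation = luminescence increase; normalized to DMSO/100 uM tamoxifen; Hill-fit AC50.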

[20] = Cellular Toxicity (caspase-3) N2a (AID 665);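 further: compound exposure lasted 16 h at 37 °C before readout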
Summary of the method: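 Caspase-3/7 activation, measured as increased luminescence from aminoluciferin release, is quantified in mouse N2a cells exposed to compounds for 16 h. Values are normalized to DMSO and 10 uM staurosporine, with AC50 derived by Hill modelling.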

[21] = Cellular Toxicity (caspase-3) NIH 3T3 (AID 666);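 further: 0% = DMSO basal and 100% = 100 µM tamoxifen stimulation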
Summary of the method: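 Cells were plated at 1000 per well and incubated 5 hr at 37°C, then compound was added for 16 hr. Caspase-Glo 3/7 reagent followed for 20 min at room temperature before luminescence was read.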

[22] = Cellular Toxicity (caspase-3) Renal Proximal Tubule (AID 667);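 further: cells exposed to compound for 16 hours at 37 °C before detection; 0% = DMSO basal and 100% = 10 µM staurosporine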
Summary of the method: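 Freshly isolated primary rat kidney proximal tubule cells, 1000/well, treated 16 hr at 37 °C, then Caspase-Glo 3/7 luminescence after 1 hr. Normalized to DMSO and 10 uM staurosporine; AC50 from Hill fit.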

[23] = Cell Viability - LYMP2-001 (AID 921);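 further: 0% = DMSO only and full inhibition = tetraoctylammonium bromide control wells; nearly all actives have a fitted effect of over 70% in size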
Summary of the method: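 Human lymphoblastoid LYMP2-001 cells, 2500 per well, in complete medium, treated 24 h at 37 C. Viability from cellular ATP by CellTiter-Glo luminescence; AC50 from Hill-equation fits of qHTS concentration-response.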

[24] = MultiTox-Fluor Cytotoxicity Assay - LYMP1-001 - Dead Cells (AID 946)
Summary of the method: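 Cytotoxicity as increased dead-cell protease fluorescence (bis-AAF-R110, 485/520 nm), read 60 min after MultiTox-Fluor reagent. Human lymphoblastoid line exposed 16 h; Hill-fitted AC50, with DMSO as 0% and 15 uM tetraoctylammonium bromide as 100%.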

[25] = MultiTox-Fluor Cytotoxicity Assay - LYMP1-001 - Live Cells (AID 947);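 further: 0% = DMSO only and full inhibition = tetraoctylammonium bromide control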
[26] = Cell Viability - LYMP1-002 - Assay at 16 hr (AID 948);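 further: 0% = DMSO alone and full effect = 92 µM tetraoctylammonium bromide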
Summary of the method: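 LYMP1-002 human lymphoblastoid cells, 2500/well, were treated with compounds for 16 hr at 37 C in complete medium. Viability was read as intracellular ATP by CellTiter-Glo luminescence, and AC50 was derived from a Hill fit to concentration-response data.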

[27] = MultiTox-Fluor Cytotoxicity Assay - LYMP1-002 - Live Cells (AID 955); further: on the % scale 0 is the no-effect control and ±100 the full control effect
Summary of the method: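 Cells were seeded at 2500 per well and incubated 5 hr. Compounds were then added for 16 hr at 37 C, followed by MultiTox-Fluor reagent for 60 min at room temperature and fluorescence reading of viable-cell protease signal.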

[28] = MultiTox-Fluor Cytotoxicity Assay - LYMP1-003 - Dead Cells (AID 961); further: nearly all actives have a fitted effect of over 70% in size
Summary of the method: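 Dead-cell protease release, detected as bis-AAF-R110 fluorescence at 485/520 nm, was measured in LYMP1-003 cells after 16 h compound treatment at 37 C. AC50 values came from Hill-modeled qHTS curves normalized to DMSO (0%) and 15 uM tetraoctylammonium bromide (100%).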

[29] = MultiTox-Fluor Cytotoxicity Assay - LYMP1-003 - Live Cells (AID 962);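 further: cells exposed to compound for 16 hours at 37 °C; 0% = DMSO only and full loss = 92 µM tetraoctylammonium bromide; cytotoxic hits lower the live-cell protease signal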
Summary of the method: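 Acute cytotoxicity is scored as a drop in live-cell protease activity in human lymphoblastoid LYMP1-003 cells after 16 hr compound exposure at 37 C. AC50 values come from Hill-equation modelling of concentration-response data.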

[30] = Cell Viability - LYMP1-003 - Assay at 24 hr (AID 963);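 further: plate controls were DMSO only for no effect and tetraoctylammonium bromide positive control for full effect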
Summary of the method: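 Cytotoxicity is scored as a concentration-dependent fall in ATP-linked luciferase signal in human lymphoblastoid LYMP1-003 cells treated 24 hr at 37 C in complete culture medium.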

[31] = Cell Viability - LYMP1-003 - Assay at 40 hr (AID 964); further: on the % scale 0 is the no-effect control and ±100 the full control effect; nearly all actives have a fitted effect of over 60% in size
Summary of the method: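 Luminescent ATP signal (CellTiter-Glo) served as the viability read-out after 40 hr compound treatment of human lymphoblastoid LYMP1-003 cells at 37 C. Decreases in ATP were fitted with the Hill equation to give AC50.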

[32] = Cell Viability - LYMP2-003 (AID 965);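 further: cells exposed to compounds for 24 h before reading; 0% = DMSO only and full effect = 92 µM tetraoctylammonium bromide; nearly all actives have a fitted effect of over 50% in size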
Summary of the method: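 Human lymphoblastoid LYMP2-003 cells, 2500/well, exposed to compounds for 24 h at 37 C in complete medium. Viability read as intracellular ATP by CellTiter-Glo luminescence; AC50 from Hill-equation fits of qHTS concentration-response data.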

[33] = Cell Viability - LYMP2-004 (AID 966);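 further: plate controls were DMSO only for no effect and tetraoctylammonium bromide control for full effect; nearly all actives have a fitted effect of over 65% in size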
Summary of the method: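 qHTS cytotoxicity: human lymphoblastoid line, 24 hr compound treatment, 37 C, complete medium. Viability read as cellular ATP via luciferase luminescence; tetraoctylammonium bromide served as positive control.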

[34] = Cell Viability - LYMP2-005 (AID 967);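 further: plate controls were DMSO only for no effect and 92 µM tetraoctylammonium bromide control for full effect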
Summary of the method: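 Human lymphoblastoid LYMP2-005 cells, 2,500 per well in complete medium, rested 5 h at 37C then compound-treated 24 h at 37C. Intracellular ATP read by CellTiter-Glo luminescence after 30 min at room temperature; AC50 from Hill-equation fits of concentration-response data.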

[35] = Cell Viability - LYMP2-009 (AID 968);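 further: 0% = DMSO alone and the full-kill end = tetraoctylammonium bromide at 92 µM; nearly all actives have a fitted effect of over 55% in size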
[36] = Cell Viability - LYMP2-011 (AID 969);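 further: 0% = DMSO only and full inhibition = 92 µM tetraoctylammonium bromide; nearly all actives have a fitted effect of over 60% in size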
Summary of the method: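 In this qHTS cytotoxicity format, compounds are tested across concentrations on human lymphoblastoid cells in complete medium for 24 hours at 37 C. Viability is taken as cellular ATP measured by luciferase luminescence.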

[37] = Cell Viability - LYMP2-013 (AID 970);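 further: 0% = DMSO only and full inhibition = tetraoctylammonium bromide control; nearly all actives have a fitted effect of over 55% in size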
Summary of the method: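 Cytotoxicity is scored as a concentration-dependent drop in intracellular ATP in human lymphoblastoid cells after 24 hr compound exposure at 37 C. ATP is quantified by luciferase luminescence, and AC50 values come from Hill-equation modeling.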

C[C@H](CCC(=O)O)[C@H]1CC[C@H]2[C@@H]3CC[C@@H]4C[C@H](O)CC[C@]4(C)[C@H]3CC[C@]12C
inactive: Potency [1] > 92 µM | Potency [2] > 92 µM | Potency [3] > 92 µM | Potency [4] > 92 µM | Potency [5] > 92 µM | Potency [6] | outcome [7] | Potency [8] | Potency [9] | activity change, negative = cytotoxicity [10] -4.96% | activity change, negative = cytotoxicity [11] 15.4% | outcome [12] | caspase-3 activation [13] -0.354% | outcome [14] | outcome [15] | outcome [16] | outcome [17] | Potency [18] | outcome [19] | outcome [20] | outcome [21] | outcome [22] | Potency [23] | Potency [24] | Potency [25] | Potency [26] | Potency [27] | Potency [28] | Potency [29] | Potency [30] | Potency [31] | Potency [32] | Potency [33] | Potency [34] | Potency [35] | Potency [36] | Potency [37]
